These results are taken from PubChem BioAssay AID720536 (National Center for Advancing Translational Sciences (NCATS), 2013).

In all, about 1,600 compounds went through this assay and about 650 (41%) were called active. Another 39% or so got no clear call; they are omitted. Calls come from the whole dose curve; as a rule, active = well fitted inhibition curve with a large enough effect; inconclusive = small, poorly fitted or top-dose-only effect; inactive = no such curve, though single readings can be large or run the other way. The set was probably picked from earlier hits. The full list was thinned out, with actives kept by preference.
Potency is the fitted concentration of half-maximal effect.

This assay is described as follows: qHTS for Inhibitors of TGF-b: CCL64 Cells Orthogonal Assay for Cherry Picks. Note: nearly all actives have a fitted effect of over 65% in size. The settings on record: CCL64 CAGA-GFP reporter, TGF-b stimulated, GFP fluorescence, 18 h; series mostly up to 46.1 µM. The source says: TGF-b is a main component in the TGF-b signaling pathway which plays diverse roles in cellular and development pathways. TGF-b is the mediated by the transcription factors Smads. Although the Smad-dependent pathway is the primary canonical TGF-b signaling node, TGF-b1 can also activate alternative signaling pathways, including those involving MAPK (ERK, JNK and p38). This interaction may mediate or enhance Smad-dependent responses, or can exert Smad-independent effects. The complexity of this signaling cascade allows the TGF-b superfamily to perform unique, overlapping or redundant functions. We believe that targeting the TGF-beta pathway at the Smad-transcription factor level may eliminate the consequences of disrupting the entire pathway and offer specificity without affecting other signaling pathways. Smad3 is the primary transducer of TGF-b's signals and Smad3 regulates many functions attributed to TGF-b signaling. We hypothesize that Smad3 inhibitors will selectively eliminate Smad3-specific TGF-beta signals without undesired off-target effects. We aim to identify Smad3-small molecule antagonists using a quantitative high throughput screening (qHTS) approach. A high-throughput assay was developed to screen the NIH Molecular Libraries Small Molecule Repository (MLSMR). This is a cell based assay, where TGF-b is tagged with GFP. This orthogonal assay was run using CCL64 cells (as opposed to HepG2); activity was desired in this assay as this indicated the hits identified from the screen are not a cell-based artifact. MH087449NIH Chemical Genomics Center [NCGC] NIH Molecular Libraries Probe Centers Network [MLPCN] MLPCN Grant: MH087449 Assay Submitter (PI): Sushil Rane, National Institute of Diabetes and Kidney Diseases
Suspensions of trypsinized CCL64 CAGA-GFP cells were dispensed into white, tissue culture-treated, solid 1536-well plates at 5uL/well (1000 cells/well final concentration) in DMEM medium supplemented with 1% FBS. Plates were incubated at 37 degrees C for 2 hours, after which 23 nL of compounds or DMSO were delivered to each well using a pin tool. One uL of recombinant TGF-beta in DMEM (1% FBS) was then dispensed (500 pg/mL final concentration), and plates were incubated at 37 degrees C for 18 hours. The plates were measured on an Acumen eX3 Explorer plate reader for GFP fluorescence (ex488/em500-530). GFP values were calculated by determining the mean GFP fluorescence of individual cells, and compiling these values for each well to determine a total well GFP signal. The %Activity was determined from the corrected fluorescence values. A titration of the known TGF-B inhibitor SB431542 was included to monitor plate performance, while unstimulated […] (-TGF-B) control wells were used to normalize %Activity of identified inhibitors; unstimulated wells corresponded to 100%Activity (full inhibition), while stimulated cell controls (+DMSO) were used to normalize 0%Activity (no inhibition). Concentration-response curves were fitted to the signals arising from the resulting fluorescence. The concentration-effect curves were then classified based on curve quality (r2), response magnitude and degree of measured activity, and compounds were subsequently categorized based on their curve class.
In general terms: In qHTS, concentration-response curves come from the screen itself.
On to `Cc1nc(/N=C(\N)NC(=O)NC2CCCCC2)nc2ccccc12`, for which the Potency is 20.6 µM (active).

As to `CC1CCc2c(nc3ncnn3c2Nc2ccc(OC(F)(F)F)cc2)C1` (centres undefined), the Potency entry was “inactive”.

`Cc1cc(C)cc(N(CC(=O)N2CC=C(c3ccccc3)CC2)S(=O)(=O)c2c(C)noc2C)c1`: the Potency is 10.3 µM (active).

As to `COc1cc(/C=C2\Oc3ccc(C#Cc4ccc(O)cc4)cc3C2=O)cc(OC)c1`, the Potency was 5.17 µM (active).

On to `CCCOc1ccc(F)cc1-c1cc(C(=O)Nc2ccc(F)c(Cl)c2)[nH]n1`, for which the Potency was 25.9 µM (active).

As to `CN(C)CCNC(=O)c1ccc(Cl)c2cc3ccccc3nc12`, the Potency is 4.61 µM (active).

For the molecule `O=C(Nc1ccc(C2CC2(Cl)Cl)cc1)c1cccc([N+](=O)[O-])c1` (centres undefined), the Potency is 14.6 µM (active).

Consider `Cc1cccc(CS(=O)(=O)c2ncc(Cl)c(C(=O)Nc3ccc(F)cc3)n2)c1`, for which the Potency was 4.61 µM (active).

For the molecule `COc1ccc(-c2onc(C)c2-c2ccc3c(c2)OCCO3)c(O)c1`, the Potency was 14.6 µM (active).

`COC(=O)COc1cccc2c(=O)n(CC(=O)NCc3ccccc3)ccc12`: the Potency entry is “inactive”.

With `Cc1ccc(-c2nc3ccc(Br)cn3c2Cc2ccccc2C(F)(F)F)cc1`, the Potency result was “inactive”.

`CCCc1cc(-c2n[nH]c(=S)n2CC)c2ccccc2n1`: the Potency entry is “inactive”.

With `Cc1ccc(S(=O)(=O)Nc2ccc3c(c2)C(=O)N([C@H](C)CO)C[C@@H](C)[C@@H](CN(C)C(=O)Nc2cccc4ccccc24)O3)cc1`, the Potency result was “inactive”.

As to `Cc1cccc(NC(=O)c2nc(S(=O)(=O)Cc3ccccc3)ncc2Cl)c1`, the Potency was 2.59 µM (active).

As for `CCCOc1ccccc1C1CC(=O)Nc2cc3c(cc21)OCO3` (centres undefined), the Potency is 13 µM (active).

Consider `COc1cc(NC(=O)COC(=O)c2ccc([N+](=O)[O-])s2)cc(OC)c1OC`, for which the Potency entry is “inactive”.

For `Clc1ccc2c(c1)C1=C(C(c3ccncc3)O2)C(c2ccc(Br)cc2)n2ncnc2N1` (centres undefined), the Potency is 10.3 µM (active).

For `COc1cccc2sc(N(CCCN(C)C)C(=O)CCS(=O)(=O)c3ccccc3)nc12`, the Potency is 2.91 µM (active).

`Cc1cccc2sc(N(CCCN(C)C)C(=O)CCS(=O)(=O)c3ccccc3)nc12`: the Potency is 3.26 µM (active).

With `Clc1ccc(Nc2nc(-c3cccs3)cs2)nc1`, the Potency is 29.1 µM (active).

With `O=C(NC1=CC(=O)c2ccccc2C1=O)c1ccccc1`, the Potency is 3.66 µM (active).

Turning to `Cc1ccc(CN2CC(N3CCC(Cc4ccccc4)CC3)CS2(=O)=O)cc1` (centres undefined), the Potency entry was “inactive”.

Consider `COc1ccc(-c2csc(NC3OC(=O)c4ccccc43)n2)cc1` (centres undefined), for which the Potency is 11.6 µM (active).

Turning to `COc1ccc(CNC(=O)C[C@H]2C[C@H](C(=O)N3CCOCC3)[C@@]3(CCC4CCCC4)c4[nH]c5ccc(Cl)cc5c4CCN3C2=O)cc1OC`, the Potency was 5.17 µM (active).
